For assay [1], the target named is Transcriptional activator Myb (Homo sapiens) (UniProt P10242). In words: ATG_Myb_CIS: Attagene CIS-FACTORIAL HepG2 Assay for human Myeloblastosis (Myb) Proto-Oncogene Transcription Factor (AID 2282986). The following applies: HepG2 Attagene CIS-FACTORIAL Myb reporter transcription; actives raise or lower the signal. Put shortly: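 Endogenous transcription factor activity at a Myb-responsive cis element is reported in human liver HepG2 cells after 24 h chemical treatment. Reporter mRNA is detected by RT-PCR and capillary electrophoresis fluorescence, with DMSO as baseline.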

Assay [2] addresses Nuclear respiratory factor 1 (Homo sapiens) (UniProt Q16656). As to the kind of experiment: ATG_NRF1_CIS: Attagene CIS-FACTORIAL HepG2 Assay for human Nuclear Respiratory Factor 1 (NRF1) Orphan Gene (AID 2282987). Conditions: HepG2 NRF1 cis-element reporter, Attagene multiplex; actives raise or lower the signal. In short, it runs like this: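 Human hepatoma HepG2 cells carrying transfected promoter-regulated reporter units were incubated with test chemicals for 24 h. Reporter transcripts were measured by RT-PCR plus capillary electrophoresis, and endpoints derived by bidirectional fitting with DMSO as baseline.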

A short description of assay [3]: ATG_NFI_CIS: Attagene CIS-FACTORIAL HepG2 Assay for human Nuclear Factor I (NFI) (AID 2282989). Conditions: HepG2 cis-regulatory reporter, NFI response element transcription; actives raise or lower the signal. In short, it runs like this: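 HepG2, transient MRTU, 24 h exposure; RNA→cDNA→PCR→FAM label→HpaI→CE fluorescence. Bidirectional fit, DMSO = baseline.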
Assay [4] in a line: ATG_NF_kB_CIS: Attagene CIS-FACTORIAL HepG2 Assay for human Nuclear Factor Kappa B (NF-kB) (AID 2282991). The following applies: HepG2 Attagene cis-factorial NF-kB reporter mRNA; actives raise or lower the signal. Put shortly: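 Multiplexed cis-reporter assay in transiently transfected HepG2. 24 h treatment; RNA isolated, RT-PCR, labelled fragments resolved by CE. DMSO baseline.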

A short description of assay [5]: ATG_NRF2_ARE_CIS: Attagene CIS-FACTORIAL HepG2 Assay for human Nuclear Factor Erythroid 2 Related Factor 2 (NFR2) response to Antioxidant Response Elements (ARE) (AID 2282992).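 On AC50: reporter mRNA level measured by RT-PCR and capillary electrophoresis fluorescence.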 The following applies: HepG2 Attagene ARE/NRF2 reporter, transcription factor activity; actives raise or lower the signal. In short, it runs like this: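 Endogenous transcription factor activity in human liver HepG2 cells is tracked via a cis-element-driven reporter within a multiplexed set. mRNA induction is read by RT-PCR and capillary electrophoresis after 24 h, with DMSO as baseline.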

Assay [6] is described as follows: ATG_Oct_MLP_CIS: Attagene CIS-FACTORIAL HepG2 Assay for human Octamer-Binding Transcription Factor (Oct) (AID 2282993). The following applies: HepG2 Attagene cis-factorial Oct reporter, mRNA; actives raise or lower the signal. Put shortly:
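Multiplexed cis-reporter assay in human liver HepG2 cells, 24 h incubation. Reporter RNA amplified and labelled, then resolved by capillary electrophoresis; DMSO serves as negative control and baseline.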

Assay [7] can be described thus: BSK_3C_TissueFactor: BioMAP Diversity Plus: 3C Assay for Tissue Factor Biomarker Activity (AID 2282997). Conditions: BioMAP 3C HUVEC, tissue factor biomarker readout; actives raise or lower the signal. Put shortly:
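In this endothelial system, HUVEC are treated for 24 h and Tissue Factor is assessed by ELISA, normalised to DMSO.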

Assay [8] is described as follows: BSK_3C_uPAR: BioMAP Diversity Plus: 3C Assay for Urokinase-type plasminogen activator receptor (uPAR) Biomarker Activity (AID 2282998). The following applies: BioMAP 3C HUVEC, uPAR biomarker ELISA; actives raise or lower the signal. In short, it runs like this: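 Dose primary human umbilical vein endothelial cells, incubate 24 h, measure cell-surface uPAR by ELISA, then fit the signal in both directions against the DMSO negative control.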

Assay [9] can be described thus: BSK_3C_VCAM1: BioMAP Diversity Plus: 3C Assay for Vascular cell adhesion molecule 1 (VCAM1) Biomarker Activity (AID 2282999). Conditions: BioMAP 3C HUVEC, VCAM1 ELISA, cytokine-stimulated; actives raise or lower the signal. In short, it runs like this:
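HUVEC primary cells, 24 h compound exposure; VCAM-1 by ELISA; gain/loss of signal fitted bidirectionally vs DMSO baseline.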
For orientation: An ELISA detects its analyte on a solid surface through an enzyme-linked reagent.

Assay [10] in a line: BSK_4H_Eotaxin3: BioMAP Diversity Plus: 4H Assay for Eotaxin 3 Biomarker Activity (AID 2283000).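 On outcome: CCL26 protein level quantified by ELISA in parallel with SRB cytotoxicity check.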 Conditions: primary human endothelial cells (HUVEC); actives raise or lower the signal. In short, it runs like this:
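ELISA quantitation of CCL26 (Eotaxin-3) protein from chemically dosed human vascular endothelial cells at 24 h; increases and decreases both scored relative to DMSO-treated baseline.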

Assay [11] has as its target human Peroxisome Proliferator-activated Receptor delta (PPARd), PPARD (gene 5467) (UniProt Q03181). In words: ATG_PPARd_TRANS: Attagene TRANS-FACTORIAL HepG2 Assay for human Peroxisome Proliferator-activated Receptor delta (PPARd) (AID 2283002; active means hit-call score of the fitted dose curve at least 0.9, where 1 is the maximum). In short, it runs like this: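 HepG2 cells transiently transfected with GAL4-UAS multiplexed reporter units driven by exogenous chimeric NR-GAL4 proteins; 24 h compound exposure. Reporter mRNA measured by RT-PCR, 6-FAM primer extension, HpaI digestion and capillary electrophoresis; gain of signal fitted relative to DMSO.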

Read-out in assay [12]: Intercellular Adhesion Molecule 1 (ICAM1), ICAM1 (gene 3383)
As to the kind of experiment: BSK_3C_ICAM1: BioMAP Diversity Plus: 3C Assay for Intercellular Adhesion Molecule 1 (ICAM1) Biomarker Activity (AID 2283003). Conditions: primary human endothelial cells (HUVEC); actives raise or lower the signal. Put shortly: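 ELISA readout of ICAM1 in human umbilical vein endothelial cells in the 3C system, taken 24 h post-dose. Gain or loss of signal versus DMSO was fitted in both directions, with SRB total-protein staining run in parallel.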

Assay [13] in a line: BSK_3C_Proliferation: Cell Proliferation Assessment in the BioMAP Diversity Plus: 3C Assay (AID 2283006).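 On AC50: potency may reflect either rise or fall in cell number versus DMSO.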 The following applies: primary human endothelial cells (HUVEC). In short, it runs like this:
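Proliferation as total protein: sulforhodamine B (0.1%) stain of TCA-fixed subconfluent human umbilical vein endothelial cells, absorbance 560 nm, 48 h after dosing. Activity fitted in both directions against DMSO baseline.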

Assay [14] concerns the target Peroxisome proliferator-activated receptor gamma (Homo sapiens) (UniProt P37231). In words: ATG_PPARg_TRANS: Attagene TRANS-FACTORIAL HepG2 Assay for human Peroxisome Proliferator-activated Receptor-gamma (PPARg) (AID 2283007; active means hit-call score of the fitted dose curve at least 0.9, where 1 is the maximum). In short, it runs like this: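 Human hepatoma HepG2, transient MRTU transfection, 24 h treatment. mRNA reporter signal by RT-PCR plus capillary electrophoresis, fluorescence detection; fitted for increase over DMSO negative control.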

Assay [15] concerns the target Nuclear receptor subfamily 1 group I member 2 (Homo sapiens) (UniProt O75469). As to the kind of experiment: ATG_PXR_TRANS: Attagene TRANS-FACTORIAL HepG2 Assay for human Pregnane X Receptor (PXR) (AID 2283008; active means hit-call score of the fitted dose curve at least 0.9, where 1 is the maximum). In short, it runs like this:
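HepG2 transfected (FuGene 6) with GAL4-UAS reporter units + PXR-Gal4 chimera; dosed 24 h. Total RNA → oligo(dT) RT → PCR → 6-FAM primer extension → HpaI cut → CE. Gain-of-signal vs DMSO.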

The target in assay [16] is Myc proto-oncogene protein (Homo sapiens) (UniProt P01106). In words: ATG_Myc_CIS: Attagene CIS-FACTORIAL HepG2 Assay for human Myelocytomatosis (Myc) Proto-Oncogene Transcription Factor (AID 2282990). Conditions: HepG2, Attagene cis-reporter transcription factor activity; actives raise or lower the signal. Put shortly: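 Transiently transfected HepG2 cells bearing cis-promoter reporter units for endogenous transcription factors; 24 h exposure. Reporter mRNA measured by RT-PCR, 6-FAM primer extension, HpaI cut and capillary electrophoresis; bidirectional fit relative to DMSO.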

The target of assay [17] is Cellular tumor antigen p53 (Homo sapiens) (UniProt P04637). As to the kind of experiment: ATG_p53_CIS: Attagene CIS-FACTORIAL HepG2 Assay for human p53 Transcription Factor (AID 2282994). Conditions: HepG2 p53 cis-element reporter, Attagene mRNA; actives raise or lower the signal. In short, it runs like this:
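Steps: transfect HepG2 with multiplexed cis reporter constructs; dose chemicals 24 h; extract RNA, reverse-transcribe, PCR-amplify reporter sequences; FAM-label, HpaI-digest, resolve fragments by CE. Activity fitted both directions relative to DMSO.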

Assay [18] concerns the target human Peroxisome Proliferator-activated Receptor alpha (PPARa), PPARA (gene 5465) (UniProt Q07869). As to the kind of experiment: ATG_PPARa_TRANS: Attagene TRANS-FACTORIAL HepG2 Assay for human Peroxisome Proliferator-activated Receptor alpha (PPARa) (AID 2283001; active means hit-call score of the fitted dose curve at least 0.9, where 1 is the maximum). Put shortly:
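HepG2, transient MRTU transfection, 24 h treatment. RT-PCR → FAM labelling → capillary electrophoresis. Fit vs DMSO, positive direction.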

For assay [19], the target named is human Retinoic Acid Receptor gamma (RARg), RARG (gene 5916) (UniProt P13631). In words: ATG_RARg_TRANS: Attagene TRANS-FACTORIAL HepG2 Assay for human Retinoic Acid Receptor gamma (RARg) (AID 2283009; active means hit-call score of the fitted dose curve at least 0.9, where 1 is the maximum). In short, it runs like this:
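Transactivation of exogenous RARg-Gal4 fusion measured as reporter transcript induction after 24 h in transfected HepG2 cells. RNA reverse-transcribed, amplified, fluorescently labeled and resolved by capillary electrophoresis; increase relative to DMSO.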

Assay [20] addresses Retinoic acid receptor alpha (Homo sapiens) (UniProt P10276). In words: ATG_RARa_TRANS: Attagene TRANS-FACTORIAL HepG2 Assay for human Retinoic Acid Receptor alpha (RARa) (AID 2283005; active means hit-call score of the fitted dose curve at least 0.9, where 1 is the maximum). In short, it runs like this:
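HepG2 transiently transfected with multiplex GAL4-UAS reporter units including a human RARa–GAL4 chimera; 24 h compound exposure. Reporter mRNA quantified by RT-PCR, 6-FAM labeling and capillary electrophoresis; gain of signal versus DMSO.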

Here are results for six compounds from PubChem BioAssay (EPA / NIEHS).

The structures appear in SMILES notation. Results filed as inconclusive are left out. The source made the active and inactive calls. How the source made its calls, unless noted: active means hit-call score of the fitted dose curve at least 0.9, where 1 is the maximum; inactive means score below 0.9.

Chain of Nuclear receptor subfamily 1 group I member 2 (Homo sapiens) (O75469 whole entry, looked up, the tested form may be a part): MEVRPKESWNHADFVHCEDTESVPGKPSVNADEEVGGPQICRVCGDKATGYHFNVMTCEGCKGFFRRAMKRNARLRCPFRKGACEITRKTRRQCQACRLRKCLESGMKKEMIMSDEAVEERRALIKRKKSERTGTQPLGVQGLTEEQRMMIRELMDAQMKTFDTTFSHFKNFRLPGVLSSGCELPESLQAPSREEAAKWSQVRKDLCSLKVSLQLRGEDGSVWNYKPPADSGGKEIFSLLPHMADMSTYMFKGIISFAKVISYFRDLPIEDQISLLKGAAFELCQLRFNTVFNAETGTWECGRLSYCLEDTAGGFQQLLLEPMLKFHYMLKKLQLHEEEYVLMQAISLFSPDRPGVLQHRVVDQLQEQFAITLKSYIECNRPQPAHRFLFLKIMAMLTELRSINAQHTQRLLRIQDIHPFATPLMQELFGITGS
Chain of human Peroxisome Proliferator-activated Receptor delta (PPARd), PPARD (gene 5467) (Q03181 whole entry, looked up, the tested form may be a part): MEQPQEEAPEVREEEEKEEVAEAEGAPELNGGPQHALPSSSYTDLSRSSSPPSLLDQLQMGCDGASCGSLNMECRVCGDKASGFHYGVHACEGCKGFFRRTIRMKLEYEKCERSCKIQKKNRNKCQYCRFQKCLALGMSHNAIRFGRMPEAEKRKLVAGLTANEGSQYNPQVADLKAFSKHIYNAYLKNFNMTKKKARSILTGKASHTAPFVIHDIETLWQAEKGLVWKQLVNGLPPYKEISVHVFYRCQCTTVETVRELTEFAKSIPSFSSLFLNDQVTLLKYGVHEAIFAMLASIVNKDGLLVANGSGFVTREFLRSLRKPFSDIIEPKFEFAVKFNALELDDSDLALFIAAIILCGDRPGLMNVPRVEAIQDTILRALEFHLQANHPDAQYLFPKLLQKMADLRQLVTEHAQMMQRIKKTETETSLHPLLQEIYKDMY
Chain of Nuclear respiratory factor 1 (Homo sapiens) (Q16656 whole entry, looked up): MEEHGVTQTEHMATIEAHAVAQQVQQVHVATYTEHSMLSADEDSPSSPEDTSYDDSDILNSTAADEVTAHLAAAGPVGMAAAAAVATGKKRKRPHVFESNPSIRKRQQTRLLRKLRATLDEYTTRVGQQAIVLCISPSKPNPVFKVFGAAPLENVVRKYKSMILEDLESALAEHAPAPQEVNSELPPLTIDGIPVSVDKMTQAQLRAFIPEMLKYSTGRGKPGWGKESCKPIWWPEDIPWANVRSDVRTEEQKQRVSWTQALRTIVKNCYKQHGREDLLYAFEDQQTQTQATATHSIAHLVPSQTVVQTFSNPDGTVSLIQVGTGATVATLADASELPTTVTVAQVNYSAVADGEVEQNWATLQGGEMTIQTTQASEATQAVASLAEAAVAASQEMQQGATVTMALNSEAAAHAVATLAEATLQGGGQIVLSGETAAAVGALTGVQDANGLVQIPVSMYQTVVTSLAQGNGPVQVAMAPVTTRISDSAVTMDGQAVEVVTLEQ
Chain of Transcriptional activator Myb (Homo sapiens) (P10242 whole entry, looked up): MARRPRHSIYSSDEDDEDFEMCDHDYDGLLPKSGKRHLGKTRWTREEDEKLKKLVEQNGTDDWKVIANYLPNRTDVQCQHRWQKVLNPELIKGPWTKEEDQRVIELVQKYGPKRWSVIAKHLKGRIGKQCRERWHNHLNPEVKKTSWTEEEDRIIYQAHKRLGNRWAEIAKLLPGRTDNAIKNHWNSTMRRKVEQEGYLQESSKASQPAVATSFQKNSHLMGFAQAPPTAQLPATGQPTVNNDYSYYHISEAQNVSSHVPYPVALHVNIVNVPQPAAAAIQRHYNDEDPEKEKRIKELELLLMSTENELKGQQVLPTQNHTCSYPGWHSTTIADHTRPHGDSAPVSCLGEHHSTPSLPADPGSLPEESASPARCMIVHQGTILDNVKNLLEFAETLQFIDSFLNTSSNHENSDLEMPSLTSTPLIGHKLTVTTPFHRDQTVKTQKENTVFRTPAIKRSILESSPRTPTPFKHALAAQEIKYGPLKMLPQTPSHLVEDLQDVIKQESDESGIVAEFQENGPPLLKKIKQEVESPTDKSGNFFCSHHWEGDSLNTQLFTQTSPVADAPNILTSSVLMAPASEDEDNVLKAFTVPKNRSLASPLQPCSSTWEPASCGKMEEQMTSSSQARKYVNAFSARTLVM
Chain of Peroxisome proliferator-activated receptor gamma (Homo sapiens) (P37231 whole entry, looked up): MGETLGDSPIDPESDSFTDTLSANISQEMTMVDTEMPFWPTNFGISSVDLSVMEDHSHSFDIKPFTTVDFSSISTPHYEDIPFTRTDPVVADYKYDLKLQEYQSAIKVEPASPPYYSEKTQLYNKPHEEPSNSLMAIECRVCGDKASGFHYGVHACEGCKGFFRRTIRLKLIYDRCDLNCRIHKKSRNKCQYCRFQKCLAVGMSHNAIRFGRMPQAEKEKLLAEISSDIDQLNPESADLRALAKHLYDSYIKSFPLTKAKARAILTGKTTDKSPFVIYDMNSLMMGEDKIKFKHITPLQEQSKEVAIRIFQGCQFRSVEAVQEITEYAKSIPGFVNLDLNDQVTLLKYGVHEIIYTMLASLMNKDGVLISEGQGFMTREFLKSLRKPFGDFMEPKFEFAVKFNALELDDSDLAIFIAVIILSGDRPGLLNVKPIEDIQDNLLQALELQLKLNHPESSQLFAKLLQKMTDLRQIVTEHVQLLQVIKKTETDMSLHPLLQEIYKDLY
Chain of Cellular tumor antigen p53 (Homo sapiens) (P04637 whole entry, looked up, the tested form may be a part): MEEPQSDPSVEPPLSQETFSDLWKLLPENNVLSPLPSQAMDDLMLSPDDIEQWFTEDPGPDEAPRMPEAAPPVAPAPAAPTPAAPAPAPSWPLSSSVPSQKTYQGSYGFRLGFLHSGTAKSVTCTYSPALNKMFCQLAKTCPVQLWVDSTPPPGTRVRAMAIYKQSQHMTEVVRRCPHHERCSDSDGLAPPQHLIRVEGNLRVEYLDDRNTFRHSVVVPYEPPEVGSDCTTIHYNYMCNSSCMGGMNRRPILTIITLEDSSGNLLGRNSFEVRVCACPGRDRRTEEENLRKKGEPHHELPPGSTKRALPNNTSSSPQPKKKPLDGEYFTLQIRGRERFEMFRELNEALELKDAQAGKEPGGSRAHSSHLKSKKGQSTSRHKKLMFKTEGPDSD
Chain of human Peroxisome Proliferator-activated Receptor alpha (PPARa), PPARA (gene 5465) (Q07869 whole entry, looked up): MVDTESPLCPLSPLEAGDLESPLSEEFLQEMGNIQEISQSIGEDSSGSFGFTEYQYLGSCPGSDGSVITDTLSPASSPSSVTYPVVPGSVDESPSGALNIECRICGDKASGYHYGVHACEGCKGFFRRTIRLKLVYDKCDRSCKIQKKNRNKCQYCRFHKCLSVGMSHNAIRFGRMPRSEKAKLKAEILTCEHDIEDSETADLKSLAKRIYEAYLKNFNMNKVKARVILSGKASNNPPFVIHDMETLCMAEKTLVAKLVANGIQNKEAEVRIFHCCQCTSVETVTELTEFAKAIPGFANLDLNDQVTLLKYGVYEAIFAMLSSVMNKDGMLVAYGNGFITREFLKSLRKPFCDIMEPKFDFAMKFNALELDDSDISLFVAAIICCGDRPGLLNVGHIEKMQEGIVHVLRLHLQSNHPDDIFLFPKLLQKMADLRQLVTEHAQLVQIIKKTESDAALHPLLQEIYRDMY
Chain of Myc proto-oncogene protein (Homo sapiens) (P01106 whole entry, looked up): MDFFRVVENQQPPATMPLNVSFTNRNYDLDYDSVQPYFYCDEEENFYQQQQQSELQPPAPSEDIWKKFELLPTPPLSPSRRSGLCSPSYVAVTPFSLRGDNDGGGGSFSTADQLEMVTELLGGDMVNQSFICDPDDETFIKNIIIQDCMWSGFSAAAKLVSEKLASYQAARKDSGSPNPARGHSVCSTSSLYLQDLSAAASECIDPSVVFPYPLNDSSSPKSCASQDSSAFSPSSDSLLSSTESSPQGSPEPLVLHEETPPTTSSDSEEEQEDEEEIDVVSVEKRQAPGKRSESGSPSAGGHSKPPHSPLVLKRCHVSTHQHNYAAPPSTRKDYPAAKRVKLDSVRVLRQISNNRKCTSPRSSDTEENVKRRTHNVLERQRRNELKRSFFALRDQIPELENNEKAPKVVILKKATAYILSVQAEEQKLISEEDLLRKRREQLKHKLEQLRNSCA
Chain of human Retinoic Acid Receptor gamma (RARg), RARG (gene 5916) (P13631 whole entry, looked up, the tested form may be a part): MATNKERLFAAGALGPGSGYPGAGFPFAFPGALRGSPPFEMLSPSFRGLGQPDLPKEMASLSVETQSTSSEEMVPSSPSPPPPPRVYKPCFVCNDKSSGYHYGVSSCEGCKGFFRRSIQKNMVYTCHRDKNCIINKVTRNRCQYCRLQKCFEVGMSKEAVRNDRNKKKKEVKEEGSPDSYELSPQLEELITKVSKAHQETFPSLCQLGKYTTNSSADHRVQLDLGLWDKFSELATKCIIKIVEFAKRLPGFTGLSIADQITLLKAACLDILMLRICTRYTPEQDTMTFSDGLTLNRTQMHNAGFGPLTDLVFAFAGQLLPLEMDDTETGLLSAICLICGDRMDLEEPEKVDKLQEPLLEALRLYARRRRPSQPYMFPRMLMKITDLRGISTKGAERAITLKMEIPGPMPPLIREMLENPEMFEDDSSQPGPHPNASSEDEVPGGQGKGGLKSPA
Chain of Retinoic acid receptor alpha (Homo sapiens) (P10276 whole entry, looked up, the tested form may be a part): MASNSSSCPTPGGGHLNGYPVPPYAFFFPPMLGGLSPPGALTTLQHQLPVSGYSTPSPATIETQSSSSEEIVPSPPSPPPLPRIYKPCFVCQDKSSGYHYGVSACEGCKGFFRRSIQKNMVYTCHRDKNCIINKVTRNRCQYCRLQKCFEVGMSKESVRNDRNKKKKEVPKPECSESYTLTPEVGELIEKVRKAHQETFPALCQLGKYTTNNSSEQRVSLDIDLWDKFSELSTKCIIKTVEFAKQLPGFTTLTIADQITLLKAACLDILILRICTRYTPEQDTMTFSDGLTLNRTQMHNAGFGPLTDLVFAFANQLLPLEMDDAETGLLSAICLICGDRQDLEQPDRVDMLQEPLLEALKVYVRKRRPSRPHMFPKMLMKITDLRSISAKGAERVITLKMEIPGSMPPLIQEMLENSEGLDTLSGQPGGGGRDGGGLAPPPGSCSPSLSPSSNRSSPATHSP

With `Nc1ccc([N+](=O)[O-])cc1Cl`, the call in [1], in assay [2], in assay [3], in assay [4], in assay [5] and in [6] was inactive. The outcome in assay [7], in [8], in assay [9], in [10], in [11] and in assay [12] was inactive. Also, the outcome in [13], in assay [14] and in assay [15] was inactive.

Take `CC(C)(C)c1ccc(O)cc1`: the result in assay [1], in assay [16], in [7], in assay [8], in assay [9] and in assay [10] was inactive. Moreover, the outcome in assay [18], in assay [11], in assay [12], in assay [13] and in [14] was inactive. Further, the AC50 is 166 µM (active) in [6], 170 µM (active) in assay [17] and 14.8 µM (active) in assay [15].

For the compound `O=S1(=O)OCC2C(CO1)C1(Cl)C(Cl)=C(Cl)C2(Cl)C1(Cl)Cl` (centres undefined), the result in assay [1], in assay [2], in [7], in [9], in assay [11] and in assay [12] was inactive. Moreover, the compound was called inactive in assay [19]. In addition, the AC50 in [3] was 178 µM (active); in [4] it was 8.15 µM (active); in [5], 44.5 µM (active); in assay [6] it was 170 µM (active); in assay [17] it was 18.3 µM (active); in [8], 20 µM (active). Besides, the values for the AC50 in [10], in assay [13] and in assay [15] were 13.1 µM (active), 25.1 µM (active) and 2.37 µM (active), respectively.

As to `CCOP(=S)(OCC)SCSc1ccc(Cl)cc1`, the compound was classed as inactive in [1], in assay [2], in [3], in [4], in assay [6] and in assay [9]. The call in [11], in [12] and in [14] was inactive. In addition, the AC50 was 29.6 µM (active) in [5]; 0.0123 µM (active) in assay [7]; 0.397 µM (active) in assay [8]; 7.22 µM (active) in [10]; 11.8 µM (active) in assay [13]; 5.52 µM (active) in [15].

As to `O=C(O)C(Cl)Cl`, the outcome in assay [1], in [2], in assay [3], in [5], in assay [6] and in assay [7] was inactive. Besides, the result in assay [8], in assay [9], in assay [10], in [11], in assay [12] and in assay [13] was inactive. The call in assay [14] was inactive.

For the compound `ClC(Cl)c1ccccc1`, the result in assay [1], in [2], in assay [3], in [4], in assay [5] and in assay [6] was inactive. Further, the outcome in assay [7], in assay [8], in [9], in assay [10], in [18] and in assay [11] was inactive. Further, the result in assay [12], in [20], in assay [13] and in assay [15] was inactive.

One may read the AC50 as the midpoint of the concentration-response curve, whichever way the signal moves.
